Screens (PubChem)
Rows were chosen to be rich in hits. Some 3.4% of all compounds tested hit in one or more screens of this group.
ssDAF-12 act = S. stercoralis DAF-12 nuclear receptor activators, primary screen, cell-based, luminescence, HEK293, GRIP1 co-expression, lit1-tk-luc | Nuclear hormone receptor DAF-12 (Strongyloides stercoralis) | HEK293 ssDAF-12/GRIP1 lit1-tk-luc reporter; % of 3 µM dafachronic acid response | activation, % at 6.8 µM | actives 1% (n = 370,000) | AID 652126, 2013;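 active = activation above the mean over all tested compounds plus 3 SD, cut at about 0.9% in these data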;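 also: 0% = DMSO-only wells and 100% = 3 µM delta7-dafachronic acid wells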
APP 5'UTR act = activators of APP 5'UTR luciferase reporter, primary screen, SH-SY5Y cells; activation, % at 2 µM; SH-SY5Y APP 5'UTR luciferase reporter, luminescence; zero percent = DMSO vehicle wells; actives 1% (n = 190,000);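 active = activation above a set limit, based on mean plus 3 SD of controls, cut at about 140% in these data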
hcDAF12 agonist = H. contortus DAF-12 nuclear receptor activators, primary screen, cell-based, luminescence, HEK293, lit1-tk-luc reporter | AID 652067, 2013 | HEK293 hcDAF-12 lit1-tk-luc reporter; 0% DMSO, 100% Δ7-dafachronic acid | activation, % at 6.8 µM | actives 1.4% (n = 370,000);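 active = activation above the mean of all tested compounds plus 3 SD, cut at about 5.5% in these data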;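 also: 100% = response to 3 µM Δ7-dafachronic acid high control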
NF-kB expr up = activators of NF-kB expression in neurons, primary screen, cell-based, HTS; AID 1239, 2008; human neuronal cells, NF-kB reporter expression; stronger effect = higher value; actives 1.6% (n = 190,000); fold change at 12.5 µM; in the data active = fold change above about 3.3
hgDAF-12 ag = H. glycines DAF-12 receptor agonists, primary screen, cell-based, luminescence, HEK293, GAL4 fusion, UAS-luciferase; HEK293 GAL4-hgDAF12 UAS-luciferase reporter, agonist luminescence; normalized to butyrate control; activation, % at 6.8 µM; actives 1.8% (n = 370,000);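 active = activation above a cutoff set at the mean of all screened compounds plus 3 SD, cut at about 10% in these data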;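 also: 0% = DMSO wells and 100% = sodium butyrate wells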
LXR ag = LXR agonists, Gal4 luciferase reporter, confirmation, counter-screen for hcDAF-12 agonist project, cell-based, luminescence, HEK293, H. contortus campaign | shares compounds with hcDAF12 agonist | activation, % at 6.8 µM | 3,400 tested, under 10 active | HEK293 Gal4-LXR tk-luc reporter, 24 h; normalized: DMSO 0%, positive control 100%;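 active = mean percent activation of the reporter above a cutoff set as the average over tested compounds plus their standard deviation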
Target sequence (P55055 whole entry, looked up, the tested form may be a part): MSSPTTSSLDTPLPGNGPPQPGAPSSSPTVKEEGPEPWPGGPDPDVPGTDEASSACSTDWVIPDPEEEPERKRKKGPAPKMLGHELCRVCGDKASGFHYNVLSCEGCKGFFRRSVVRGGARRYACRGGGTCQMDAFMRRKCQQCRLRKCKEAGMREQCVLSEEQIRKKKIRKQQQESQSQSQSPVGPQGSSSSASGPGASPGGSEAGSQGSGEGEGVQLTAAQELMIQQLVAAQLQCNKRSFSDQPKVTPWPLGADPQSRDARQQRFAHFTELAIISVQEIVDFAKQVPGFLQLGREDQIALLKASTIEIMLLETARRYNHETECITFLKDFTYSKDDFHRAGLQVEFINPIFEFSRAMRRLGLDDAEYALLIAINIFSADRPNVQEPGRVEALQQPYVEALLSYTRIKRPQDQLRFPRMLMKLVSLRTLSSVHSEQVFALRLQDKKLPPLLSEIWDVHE
hcDAF12 ag = H. contortus DAF-12 receptor agonists, confirmation, cell-based, luminescence, HEK293, lit1-tk-luc, triplicate. shares compounds with hcDAF12 agonist. HEK293 hcDAF-12 lit1-tk-luc reporter; % of Δ7-dafachronic acid response. activation, % at 6.8 µM. actives 61% (n = 3,400);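 active = mean activation across triplicate tests above the threshold derived from the earlier primary screen, cut at about 5.5% in these data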;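 also: 0% = DMSO only wells and 100% = 3 µM Δ7-dafachronic acid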
hgDAF12 conf = H. glycines DAF-12 receptor agonists, confirmation, cell-based, luminescence, HEK293, GAL4-LBD fusion; shares compounds with hgDAF-12 ag; HEK293 GAL4-hgDAF12 luciferase reporter, agonist mode; percent of butyrate response; activation, % at 6.8 µM; actives 80% (n = 3,300); AID 743050, 2013;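 active = mean activation over triplicate wells above the hit cutoff derived from the earlier primary screen, cut at about 11% in these data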;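 also: 0% = DMSO low control and 100% = 2 mM sodium butyrate high control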
LXRb DAF12 ctr = LXR agonists, Gal4 luciferase reporter, confirmation, counter-screen for hgDAF-12 agonist project, cell-based, luminescence, HEK293, H. glycines campaign; activation, % at 6.8 µM; shares compounds with hgDAF-12 ag; AID 743051, 2013; 3,300 tested, under 10 active; 24 h;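 active = mean activation of the triplicate above a set limit carried over from the primary screen, none filed active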
Numbers without * were called inactive.

For O=C(O)COCC(=O)Nc1ccccc1-c1ccccc1 the results were ssDAF-12 act -0.5, APP 5'UTR act 19.1, hcDAF12 agonist 1.0, NF-kB expr up 1.1 and hgDAF-12 ag 0.7.
For O=C(NCCc1c[nH]c2ccccc12)OCc1cn(-c2ccccc2Cl)nn1 the results were ssDAF-12 act -0.5, hcDAF12 agonist -2.3 and hgDAF-12 ag -3.5.
For Cc1cccc(C(=O)Nc2ccc3ccccc3c2)c1 the results were ssDAF-12 act 0.8, hcDAF12 agonist 7.0*, hgDAF-12 ag 13.8*, LXR ag 2.0, hcDAF12 ag 6.5*, hgDAF12 conf 23.3* and LXRb DAF12 ctr 1.0.
For COC(=O)C1CN(Cc2cn(CCC3OCCO3)nn2)CCS(=O)(=O)N1Cc1ccc(C)cc1 (centres undefined) the results were ssDAF-12 act -1.1, hcDAF12 agonist -2.8 and hgDAF-12 ag 2.2.
Screening O=C(C=NNc1ccccc1)c1ccccc1 returned ssDAF-12 act 1.8*, hcDAF12 agonist 11.9*, hgDAF-12 ag 28.7*, LXR ag 2.0, hcDAF12 ag 11.9*, hgDAF12 conf 24.0* and LXRb DAF12 ctr 1.1.
Screening O=C(O)c1ccc(N=Nc2c(O)[nH]c3ccccc23)cc1 returned ssDAF-12 act 2.0*, hcDAF12 agonist 12.1*, hgDAF-12 ag 15.8*, LXR ag 1.5, hcDAF12 ag 9.9*, hgDAF12 conf 16.8* and LXRb DAF12 ctr 1.1.
For CCOC(=O)CC[C@@H]1CC[C@]2(CCCN(C(=O)C(C)(C)C)C2)O1 the results were ssDAF-12 act -0.9, hcDAF12 agonist 1.3 and hgDAF-12 ag 4.3.
`C=CCn1c(COc2ccc(C)cc2)nnc1SCC(=O)c1ccc(-c2ccccc2)cc1` gave ssDAF-12 act -1.3, hcDAF12 agonist -1.5 and hgDAF-12 ag 2.2.
C=CCNC(=S)N(C)[C@H]1C[C@H]2c3[nH]c4cccc(-c5cccc(F)c5)c4c3CCN2C(=O)[C@H]1[C@H](C)O was read as ssDAF-12 act -1.5, hcDAF12 agonist -3.6 and hgDAF-12 ag 4.0.
For COC(=O)c1cc(-c2cnc(OC)nc2OC)c(=O)n2c1CCC2 the results were ssDAF-12 act -1.2, hcDAF12 agonist 1.6 and hgDAF-12 ag -3.1.
For CNC(=O)C[C@H]1CC[C@H]2[C@@H](COc3ccc(NC(=O)Nc4ccccc4)cc3C(=O)N2C)O1 the results were ssDAF-12 act -1.7, hcDAF12 agonist -0.5 and hgDAF-12 ag -2.5.
Screening COc1ccc(/C=C/c2cc(O)cc(OC3OC(CO)C(O)C(O)C3O)c2)cc1 (centres undefined) returned ssDAF-12 act -0.4, hcDAF12 agonist 6.9*, hgDAF-12 ag 16.6*, LXR ag 1.8, hcDAF12 ag 7.8*, hgDAF12 conf 10.7* and LXRb DAF12 ctr 0.8.
